# A selection: hits, their analogues and other compounds. The true share with any hit is near 19%.
# TDP1 cell noCPT – qHTS for Inhibitors of human tyrosyl-DNA phosphodiesterase 1 (TDP1): qHTS in cells in absence of CPT; DT40 Tdp1-/- hTDP1 cells, no CPT, ATP luminescence, 48 h; Potency, µM (titrated, usually from 46.2 µM), for the others: at the top dose activity change, negative = growth inhibition, hits mostly inhibitors; 15% of 420,000 active; also: potency is read from the fitted curve at half-maximal effect; nearly all actives have a fitted effect of over 55% in size
#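 Compound effects on proliferation are scored in DT40 Tdp1-/-;hTDP1 cells in the absence of CPT. ATP levels (CellTiter-Glo luminescence) are recorded after a ≥48 hr, 37 °C incubation.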
# IL1B secr inh – qHTS for Inhibitors of Inflammasome Signaling: IL-1-beta AlphaLISA Primary Screen; THP-1 LPS/ATP IL-1B secretion, AlphaLISA, 16 h; stronger effect = lower value; activity change, % at 57.5 µM; 4.7% of 360,000 active; in the data active = activity change below about -50%; inconclusive = mostly about -30% to -49%
#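 Secreted IL-1B measured by AlphaLISA bead assay after 16 h compound exposure of THP-1 cells; compounds (final up to 57.5 uM) added 1 h before LPS (250 ng/mL) and ATP (1.25 mM) stimulation; lower signal means less secretion.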
# HT1080-NT tox – qHTS for induction of synthetic lethality in tumor cells producing 2HG: qHTS for the HT-1080-NT fibrosarcoma cell line. HT-1080-NT fibrosarcoma viability, CellTiter-Glo ATP luminescence, 48 h. Potency, µM (doses to about 46.1 µM), without a hit: at the highest dose activity, negative = less viability, actives largely listed as cytotoxic. 1.6% of 360,000 active. AID 686970, 2013;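 also: NT is the 2HG producing partner of a matched IDH1 knockdown line; potency is read from the fitted curve at half-maximal effect; 0% = DMSO-treated cells and -100% = media-only wells without cells; nearly all actives have a fitted effect of over 55% in size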
#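 Compounds were tested in concentration-response format on HT-1080-NT cells for 48 hours at 37 degrees C. Cell viability came from CellTiter-Glo luminescence; curves were classified by r2, response magnitude and activity.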
# HT1080 IDH1KD tx – qHTS for induction of synthetic lethality in tumor cells producing 2HG: qHTS for the HT-1080-IDH1KD cell line; HT-1080 IDH1 knockdown viability, ATP luminescence, 48 h; Potency, µM (doses to about 46.1 µM), inactives show top-dose activity, negative = toxicity, most hits filed as cytotoxic; 2% of 360,000 active;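 also: potency is read from the fitted curve at half-maximal effect; 0% = DMSO wells and -100% = cell-free medium wells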
#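 Using the IDH1-knockdown HT-1080 line run in the same batch and compound series as the NT line, viability after 48 h at 37 °C was determined by CellTiter-Glo luminescence and expressed as % activity.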
# TDP1 cell CPT – qHTS for Inhibitors of human tyrosyl-DNA phosphodiesterase 1 (TDP1): qHTS in cells in presence of CPT; chicken DT40 Tdp1-/-;hTDP1 cells + 20 nM CPT, ATP luminescence, 48 h; Potency, µM (series often up to 46.2 µM), for inactives: top-dose activity change, negative = growth inhibition, hits mostly inhibitors; 12% of 420,000 active; also: potency is read from the fitted curve at half-maximal effect; nearly all actives have a fitted effect of over 55% in size
#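 Chicken DT40 Tdp1-/- cells stably complemented with human TDP1 were seeded at 400 cells/well in medium containing 20 nM camptothecin, exposed to pin-transferred compounds, and grown at 37 °C for at least 48 hr. Viability was read as ATP luminescence.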
# * marks the source's active call; other numbers are inactive results; ? = inconclusive; / = no result shown. Unless noted, calls follow the shape of the dose curve; as a rule, active = well fitted curve in the direction sought with a large enough effect; inconclusive = small, poorly fitted or top-dose-only effect, or another doubt; inactive = no such curve, though single readings can be large; an effect the other way counts as inactive or inconclusive. Unless noted, % is scaled to controls: 0 for no effect and ±100 for the full control effect.
SMILES,TDP1 cell noCPT,IL1B secr inh,HT1080-NT tox,HT1080 IDH1KD tx,TDP1 cell CPT
C[C@H]1CN([C@@H](C)CO)S(=O)(=O)c2ccc(C3=CCCC3)cc2O[C@@H]1CN(C)C(=O)C1CCCCC1,-111%,-51*,?,?,-94%
CC(=O)c1ccc(OCc2cc(C(=O)N3CCN(c4ccccc4)CC3C)no2)cc1 (configuration not stated),18µM*,?,-6%,-6%,?
COc1ccccc1NC(=O)COC(=O)/C=C/c1ccc(OC)c(OC)c1,?,-5,-9%,0%,?
COc1cccc(-c2ccc3ncnc(NCCNC(C)=O)c3c2)c1,?,/,/,/,15µM*
CCOc1ccccc1NC(=S)NCCc1ccccc1,?,1,25%,-1%,?
Cc1cnc(C(=O)N2CCc3c([nH]c4ccccc34)C2c2ccc(F)cc2)cn1 (configuration not stated),?,1,-24%,-26%,-26%
CCN(CC)S(=O)(=O)c1ccc(Oc2ccc(S(=O)(=O)N(CC)CC)cc2)cc1,5.8µM*,?,?,-29%,18µM*
COCCNC(=O)C1(C)Cc2c(-c3ccc(NC(C)=O)cc3)ccnc2O1 (configuration not stated),?,0,16%,8%,?
Cn1c(CNC(=O)c2cccs2)nnc1SCC(=O)Nc1ccccc1,-2%,0,8%,4%,5%
Cc1ccc(S(=O)(=O)N(C)C)cc1NC(=O)COC(=O)/C(=C/c1ccc(F)cc1)c1cccs1,26µM*,-15,-24%,-29%,13µM*
Cc1ccccc1NC(=O)CCC(=O)N1CCSc2ccccc21,?,/,/,/,-27%
CCN(C)c1ccc(/C=C/c2ccnc3ccccc23)cc1,11µM*,/,/,/,11µM*
CC(C)(C)OC(=O)C[C@H]1C/C=C\C[C@@H](CC(=O)N(CCO)Cc2ccccc2)C(=O)N[C@H](C(C)(C)C)COC1=O,15µM*,2,-5%,9%,?
CC(C)CCNC(=O)C(c1ccco1)N(Cc1cccs1)C(=O)Cn1nnc2ccccc21 (configuration not stated),?,-27,-1%,5%,26µM*
N#CCCN(Cc1ccccc1)C(=S)NC(=O)c1ccccc1,9.2µM*,27,1.3µM*,1.1µM*,9.2µM*
COc1ccc(C(C(=O)NC2CCCC2)N(Cc2cccnc2)C(=O)c2snc(C(N)=O)c2N)cc1 (configuration not stated),-16%,-17,-7%,-8%,-16%
Cc1cnc(C(=O)Nc2ccccc2-c2nnn(CC(=O)NC3CCCC3)n2)cn1,-5%,25,11%,10%,-2%
CCCCC1CC(/C(C)=N/NC(N)=O)OC1=O (configuration not stated),-17%,-14,0%,9%,-6%
Cc1cc(C(=O)CN2C(=O)c3ccccc3C2=O)c(C)n1Cc1cccs1,?,4,6%,0%,?
COc1ccc(Cn2ccc3nc(C)c(C(=O)Nc4ccc(OC)cc4OC)cc3c2=O)cc1,?,/,/,/,-14%
C#CCCC/C(=C\C(=O)N(C)[C@H](C(=O)N(C)[C@H](C(=O)N(C)[C@H](C(=O)N(C)[C@H](C(N)=O)C(C)C)C(C)C)C(C)C)C(C)C)OC,18µM*,-19,5%,3%,21µM*
CCC(Sc1nc2ccsc2c(=O)n1Cc1ccc(C(=O)O)cc1)C(=O)Nc1cccc(OC)c1 (configuration not stated),?,5,-9%,-13%,-29%
Cc1ccccc1-n1nc(CO)c(C(=O)NCC(c2ccccc2)c2ccccc2)n1,21µM*,/,/,/,?
Cc1nnc(SC(=O)N2c3ccccc3Sc3ccccc32)s1,10µM*,-101*,8.9µM*,7.1µM*,13µM*
CCc1ccc(N(C(=O)c2csnn2)C(C(=O)NC(C)(C)C)c2cccnc2)cc1 (configuration not stated),-14%,-10,-5%,5%,-4%
SMILES,TDP1 cell noCPT,IL1B secr inh,HT1080-NT tox,HT1080 IDH1KD tx,TDP1 cell CPT
O=C(CN(c1cccc(C(F)(F)F)c1)S(=O)(=O)c1ccc(Cl)c([N+](=O)[O-])c1)NCc1ccccc1,?,-11,-1%,-2%,-23%
COc1ccc(C(=O)/C=C2\C(=O)Nc3ccc(Br)cc32)cc1,18µM*,-99*,?,?,2.9µM*
COC(=O)COc1ccc(Oc2nc(NC(C)(C)C)nc(N(C)C)n2)nn1,-28%,/,/,/,1%
COc1ccc(C2C(C(=O)Nc3cccnc3)=C(C)Nc3nc(-c4ccccc4)nn32)cc1OC (configuration not stated),-8%,/,/,/,-2%
Cc1cc(NC(=O)Cn2nc3c(cc2=O)CCCC3)ccc1Br,-10%,-11,-5%,-3%,-12%
O=C1CCc2cc(-c3csc(-c4ccc(O)cc4)n3)ccc2N1,3.2µM*,/,/,/,11µM*
COc1ccccc1NC(=O)Cn1cnc2c(nc3n2CCCCC3)c1=O,-8%,24,7%,-10%,24%
CCCCC[C@H](C)N1C[C@H](COCc2ccccc2)Oc2cc(N3CCC[C@H]3COC)ccc2S1(=O)=O,18µM*,0,-5%,-18%,?
CCCCC(=O)N1CCN(c2nc3ccc(F)cc3s2)CC1,8.2µM*,-2,?,?,?
CNc1ncnc2ccc(-c3ccc4c(c3)OCO4)cc12,18µM*,/,/,/,23µM*
CNC(=O)CS(=O)(=O)CC(=O)Nc1cc(OC(C)C)c(Cl)cc1Cl,-17%,5,-9%,-10%,26%
CCOC(=O)N1CCc2c(sc3c2c(=O)n(-c2ccc(CC)cc2)c(=O)n3Cc2cccc(OC)c2)C1,?,/,/,/,13µM*
COc1ccc(Cn2cc(S(=O)(=O)c3ccc(Cl)cc3)c(=O)c3cc4c(cc32)OCO4)cc1,-15%,/,/,/,3%
O=[N+]([O-])c1nn(-c2cccc(Cl)c2)n(O)c1=NCc1cccnc1,13µM*,-9,-4%,9%,8.2µM*
CC(=O)C1=C(C)OC(N)=C(C#N)C1c1cc([N+](=O)[O-])ccc1Cl (configuration not stated),3.7µM*,-62*,16µM*,?,4.1µM*
COc1ccc(OC(C)C(=O)N(C)Cc2nc(-c3ccc(OC)cc3)no2)cc1 (configuration not stated),?,25,?,0%,?
OCCNc1nc(Nc2ccccc2)nc(Nc2ccccc2)n1,-23%,-12,-9%,-9%,?
